# In ChEMBL document CHEMBL3988442, “University of Dundee, Small-Polar-MMV Screening Library” (2021):
# Hit rate of the full screen: of about 69,000 compounds, about 1,000 (1.4%) showed an effect of 50% or more. This excerpt belongs to a sample that is enriched for strong results.
# Tested on: Leishmania donovani
# Assay: Leishmania intramacrophage assay
# Format: functional, organism-based
# Set-up: scale not given: in the data most compounds retested in dose-response had high values
smiles,measurement,setting,value
CN1Cc2ccccc2CC1C(=O)N1CCN(CCS(C)(=O)=O)CC1 (stereo unspecified),Percent Effect,"30.3 µM, […]",-7.608%
COc1ccc(-c2nnsc2C(=O)N2CCC(C(N)=O)CC2)cc1,Percent Effect,"30.3 µM, […]",-2.161%
O=c1[nH]cc(N2CCOCC2)c(=O)[nH]1,Percent Effect,"30.3 µM, […]",-12.54%
O=C(O)C(F)(F)F.O=C(O)C(F)(F)F.O=c1ccc2c(n1Cc1ccncc1)CCN(Cc1ccoc1)CC2,Percent Effect,"30.3 µM, […]",7.941%
O=C(O)C(F)(F)F.O=C(O)C(F)(F)F.O=c1ccc2c(n1CCN1CCCC1)CCN(Cc1ccoc1)CC2,Percent Effect,"30 µM, 30.03 µM",45%
O=C(O)C(F)(F)F.O=C(O)C(F)(F)F.O=c1ccc2c(n1Cc1cccnc1)CCN(Cc1ccoc1)CC2,Percent Effect,"30.3 µM, […]",52.28%
CCN(CC)C(CNC(=O)c1ccnc(N(C)C)c1)c1ccsc1 (stereo unspecified),Percent Effect,"30.3 µM, […]",1.995%
Cc1ccc(NC2CCN(C(=O)CCc3c(C)noc3C)CC2)nn1,Percent Effect,30 µM,23.52%
Oc1ccc(-c2c(-c3ccccc3)ncn2C[C@H]2CCCN2)cc1,Percent Effect,"30.3 µM, […]",51.83%
O=C(O)c1ccccc1-c1c(-c2ccccc2)ncn1C[C@H]1CCCN1,Percent Effect,"30.3 µM, […]",31.03%
O=C(O)c1ccccc1-c1c(-c2ccccc2)ncn1CC1CCCO1 (stereo unspecified),Percent Effect,"30.3 µM, […]",-1.472%
CCc1ccc(C(COC)NC(=O)c2ccc(O)nc2)o1 (stereo unspecified),Percent Effect,"30.3 µM, […]",-7.414%
CCc1ccc(C(COC)NC(=O)c2ccc(NC(C)=O)cc2)o1 (stereo unspecified),Percent Effect,"30.3 µM, […]",-4.032%
CCc1ccc(C(COC)NC(=O)c2ccc(C(N)=O)cc2)o1 (stereo unspecified),Percent Effect,"30.3 µM, […]",64.18%
NC(=O)CS(=O)(=O)Cc1csc(-c2ccccc2)n1,Percent Effect,"30.3 µM, […]",15.77%
Cc1nnsc1C(=O)NCCNS(=O)(=O)c1cccs1,Percent Effect,"30.3 µM, […]",-23.26%
Cc1nc(C)n(C2CCCN(C(=O)c3sccc3C)C2)n1 (stereo unspecified),Percent Effect,30 µM,16.01%
CC(=O)NCCNC(=O)NCC1Cc2ccccc2O1 (stereo unspecified),Percent Effect,"30.3 µM, […]",52.86%
CC(C)c1noc(CCNC(=O)NCC2Cc3ccccc3O2)n1 (stereo unspecified),Percent Effect,"30.3 µM, […]",-9.19%
Cc1cc(C)c(CNC(=O)NCC2Cc3ccccc3O2)c(=O)[nH]1 (stereo unspecified),Percent Effect,"30.3 µM, […]",1.622%
NS(=O)(=O)CCNC(=O)c1cc(Br)c2c(c1)OCCO2,Percent Effect,"30.3 µM, […]",-2.46%
CC(C)CC(=O)N1C[C@@H]2CCN(c3ncccn3)C[C@@H]2C1.O=C(O)C(F)(F)F,Percent Effect,"30 µM, 30.03 µM",12.14%
CC(C)(C)c1n[nH]cc1CNC1CCC(C(F)(F)F)CC1.Cl (stereo unspecified),Percent Effect,"30.3 µM, […]",-4.401%
COCCNC(=O)[C@@H]1CN(c2cc(OC)ncn2)C[C@H]2OCC[C@H]21,Percent Effect,"30.3 µM, […]",7.324%
COCCNC(=O)[C@H]1CN(c2ncccn2)C[C@H]2OCC[C@@H]12,Percent Effect,"30.3 µM, […]",52.44%
COCCNC(=O)[C@@H]1CN(c2ncccn2)C[C@H]2OCC[C@H]21,Percent Effect,"30.3 µM, […]",9.036%
CCC1CCC(N(Cc2cc(=O)n(C)c(=O)n2C)C2CC2)CC1 (stereo unspecified),Percent Effect,"30.3 µM, […]",27.04%
CC1(C)CN(CC(F)(F)F)CCN1CC(N)=O,Percent Effect,"30.3 µM, […]",13.64%
Cc1ccc(OCCn2cnc3oc(C)c(C(=O)O)c3c2=O)cc1,Percent Effect,"30.3 µM, […]",-9.017%
CC(c1nc(C2CC2)no1)N1CCN(CCn2ccccc2=O)CC1 (stereo unspecified),Percent Effect,"30.3 µM, […]",21.89%
Cc1noc(C(C)N2CCN(CCn3ccccc3=O)CC2)n1 (stereo unspecified),Percent Effect,"30.3 µM, […]",29.89%
CCCc1noc(C(C)N2CCN(CCn3ccccc3=O)CC2)n1 (stereo unspecified),Percent Effect,"30.3 µM, […]",52.92%
Cc1nc2ccc(S(=O)(=O)Nc3c(C)nn(CC(=O)O)c3C)cc2s1,Percent Effect,"30.3 µM, […]",-9.195%
CCOC[C@@H]1CC[C@H]2[C@H](CCN2S(=O)(=O)c2ccc(F)cc2)O1,Percent Effect,"30.3 µM, […]",19.83%
CCCC(NC(=O)c1cc(C)n(C2CC2)c1C)c1nnn[nH]1 (stereo unspecified),Percent Effect,"30 µM, 30.03 µM",2.645%
CCn1nnc(NCc2cc(Cl)cc(Cl)c2OC)n1,Percent Effect,"30.3 µM, […]",-5.532%
CCOc1c(CNCCCn2ccnc2)cc(Cl)cc1OC.Cl.Cl,Percent Effect,"30.3 µM, […]",35.73%
COc1ccc(Cl)cc1CNCCCn1ccnc1,Percent Effect,"30.3 µM, […]",3.119%
CCOc1c(Cl)cc(Cl)cc1CNCCCn1ccnc1,Percent Effect,"30.3 µM, […]",67.73%
CCOc1ccc(Cl)cc1CNCCCn1ccnc1,Percent Effect,"30 µM, 30.03 µM",1.663%
Cc1cc(F)ccc1CN1CCC(O)(CN2CCCCC2)C1 (stereo unspecified),Percent Effect,"30 µM, 30.03 µM",37.89%
Cc1cc(F)ccc1CN1CCCC(O)(CN2CCCC2)C1 (stereo unspecified),Percent Effect,"30.3 µM, […]",37.99%
COc1ccc(CN2CCC(O)(CN3CCCCC3)C2)c(C)c1 (stereo unspecified),Percent Effect,"30.3 µM, […]",67.74%
CCOc1ccc(C(=O)CCC(=O)N(C)Cc2nc(C)c[nH]2)cc1C,Percent Effect,"30.3 µM, […]",-49.88%
CN1CCC(N(C)C[C@H]2CC[C@@H](Cc3cccc(CO)c3)O2)CC1,Percent Effect,"30.3 µM, […]",11.6%
CN1CCC(N(C)C[C@H]2CC[C@@H](Cc3ccc4occc4c3)O2)CC1,Percent Effect,"30.3 µM, […]",87.95%
COc1ccc(C[C@@H]2CC[C@H](CN(C)C3CCN(C)CC3)O2)cc1,Percent Effect,"30.3 µM, […]",8.587%
CCN(C)C[C@H]1CC[C@@H](Cc2ccc3c(cnn3C)c2)O1,Percent Effect,"30.3 µM, […]",-0.9976%
CN1CCC(N(C)C[C@H]2CC[C@@H](Cc3cccc(O)c3)O2)CC1,Percent Effect,"30.3 µM, […]",81.26%
CN1CCC(N(C)C[C@H]2CC[C@@H](Cc3ccc4c(cnn4C)c3)O2)CC1,Percent Effect,"30.3 µM, […]",38.58%
Cc1ccnn1CCC(=O)N1CCCC1c1cc2cccnc2[nH]1.Cl (stereo unspecified),Percent Effect,"30.3 µM, […]",-28.4%
COCCNC(=O)N1CCCCC1CNC(=O)Nc1ccccc1 (stereo unspecified),Percent Effect,"30.3 µM, […]",-22.22%
Cc1nc(CNC(=O)N(CCCO)C2CCc3ccccc32)oc1C (stereo unspecified),Percent Effect,"30.3 µM, […]",21.1%
CC(C)c1cc(C(=O)N2CC[C@@H](c3ccc4c(c3)OCO4)[C@H](O)C2)[nH]n1,Percent Effect,"30.3 µM, […]",26.43%
CCOCC1CN(Cc2cnn(C)c2)Cc2nn(C)cc21.O=C(O)C(F)(F)F (stereo unspecified),Percent Effect,"30 µM, 30.03 µM",-19.77%
Cc1nn(Cn2ccc(C(=O)N3CCC(C)CC3)n2)c(C)c1Cl,Percent Effect,"30.3 µM, […]",52.68%
Cc1nn(Cn2ccc(C(=O)N3CCCC(C)C3)n2)c(C)c1Cl (stereo unspecified),Percent Effect,"30.3 µM, […]",24.98%
Cc1nn(Cn2ccc(C(=O)N3CCCC3)n2)c(C)c1Cl,Percent Effect,"30.3 µM, […]",14.44%
Cc1cc(C(=O)NCc2cccnc2N2CCCC(O)C2)[nH]n1 (stereo unspecified),Percent Effect,"30.3 µM, […]",14.66%
CN(Cc1ccc(Br)c2cccnc12)S(C)(=O)=O,Percent Effect,"30.3 µM, […]",20.74%
O=C(NCCc1cccs1)NCC(O)c1cccc(F)c1 (stereo unspecified),Percent Effect,30 µM,0.0374%
Cc1nc(Cn2c3c(ccc2=O)CC(N)CC3)cs1 (stereo unspecified),Percent Effect,"30.3 µM, […]",24.76%
Cc1nc(Cn2c3c(ccc2=O)CC(NC(N)=O)CC3)cs1 (stereo unspecified),Percent Effect,"30.3 µM, […]",52.43%
CCCC(=O)NC1CCc2c(ccc(=O)n2Cc2csc(C)n2)C1.O=C(O)C(F)(F)F (stereo unspecified),Percent Effect,"30.3 µM, […]",38.16%
CCN1CC2(CC1=O)CN(Cc1ccncc1)CCN(C(=O)C(C)C)C2.O=C(O)C(F)(F)F.O=C(O)C(F)(F)F (stereo unspecified),Percent Effect,"30.3 µM, […]",17.44%
O=C(C[C@@H]1COC[C@H]2CN(C3CCCC3)C[C@@H]12)N1CCCCO1.O=C(O)C(F)(F)F,Percent Effect,"30.3 µM, […]",0.3497%
Cc1c[nH]c(CN(C)C(C(=O)O)c2c(F)cccc2OC(C)C)n1 (stereo unspecified),Percent Effect,"30.3 µM, […]",12.35%
CC(O)CN1CCC(CNCc2cccc(C(=O)N(C)C)c2)CC1 (stereo unspecified),Percent Effect,"30.3 µM, […]",15.32%
CC(O)CN1CCC(CNCc2cccc(C(N)=O)c2)CC1 (stereo unspecified),Percent Effect,"30 µM, 30.03 µM",24.83%
CC(O)CN1CCC(CNCc2ccccc2C(F)(F)F)CC1 (stereo unspecified),Percent Effect,30 µM,19.95%
CC(O)CN1CCC(CNCc2cccc(OC(F)(F)F)c2)CC1 (stereo unspecified),Percent Effect,30 µM,66.17%
CC(O)CN1CCC(CNCc2ccccc2OC(F)(F)F)CC1 (stereo unspecified),Percent Effect,"30 µM, 30.03 µM",31.23%
CC(O)CN1CCC(CNCc2ccc(S(C)(=O)=O)cc2)CC1 (stereo unspecified),Percent Effect,"30 µM, 30.03 µM",29.6%
CC(O)CN1CCC(CNCc2cccc(OC(C)C)c2)CC1 (stereo unspecified),Percent Effect,"30 µM, 30.03 µM",57.47%
CC(O)CN1CCC(CNCc2ccc(C#N)cc2)CC1 (stereo unspecified),Percent Effect,"30.3 µM, […]",-9.359%
CC(O)CN1CCC(CNCc2cccc(Cl)c2)CC1 (stereo unspecified),Percent Effect,"30.3 µM, […]",14.58%
CC(O)CN1CCC(CNCc2cccc(C(F)(F)F)c2)CC1 (stereo unspecified),Percent Effect,"30.3 µM, […]",35.92%
CC(O)CN1CCC(CNCc2cccc(Br)c2)CC1 (stereo unspecified),Percent Effect,"30 µM, 30.03 µM",61.22%
CC(O)CN1CCC(CNCc2ccc(OC(F)(F)F)cc2)CC1 (stereo unspecified),Percent Effect,30 µM,89.6%
COC(=O)c1cc(NCC(=O)NC(N)=O)cc(C(F)(F)F)c1,Percent Effect,"30.3 µM, […]",10.64%
C(=C\c1ccccc1)/CNCC1CCc2nncn2C1 (stereo unspecified),Percent Effect,"30.3 µM, […]",-5.474%
O=C(Nc1ccccc1F)NC1(CO)CCOCC1,Percent Effect,"30.3 µM, […]",37.09%
Cc1nc(CN2C[C@@H]3CN(C(=O)c4ccnnc4)C[C@@H]3C2=O)cs1.O=C(O)C(F)(F)F,Percent Effect,"30 µM, 30.03 µM",13.66%
CC(C)(C)n1ncc2c1CCCC2NCc1cccc2c1OCCO2 (stereo unspecified),Percent Effect,30 µM,39.91%
COc1c(CC2CC(C(=O)O)=NO2)c(Br)c2c(c1OC)OCO2 (stereo unspecified),Percent Effect,"30.3 µM, […]",9.318%
Cc1noc(CNC(=O)N2CCN(c3nc(C)c(C)s3)CC2)n1,Percent Effect,"30.3 µM, […]",0.7779%
O=C(CN1CCOC(Cn2cccn2)C1)NCc1ccco1 (stereo unspecified),Percent Effect,30 µM,30.39%
OC(CNC1CCOCC1)c1ccc(Cl)c(F)c1 (stereo unspecified),Percent Effect,"30.3 µM, […]",9.683%
CC(=O)N1CCCCC[C@@H]2[C@@H]1[C@H](c1cccc(F)c1)CN2C(=O)C1CC1,Percent Effect,"30.3 µM, […]",16.49%
Cc1nc[nH]c1-c1nccn1CCN1CCOC1=O,Percent Effect,"30.3 µM, […]",3.243%
CC(C)COC(C)C(=O)NCCNS(C)(=O)=O (stereo unspecified),Percent Effect,"30.3 µM, […]",50.97%
CCOC(C)C(=O)NCCNS(C)(=O)=O (stereo unspecified),Percent Effect,"30.3 µM, […]",50.09%
CC(C)COC(C)C(=O)NCc1ccccc1 (stereo unspecified),Percent Effect,30 µM,13.02%
CC(C)COC(C)C(=O)NCCNC(=O)C(C)C (stereo unspecified),Percent Effect,"30.3 µM, […]",43.81%
CC(C)C(=O)NCCNC(=O)C(C)OCC(F)(F)F (stereo unspecified),Percent Effect,"30.3 µM, […]",28.18%
CC(CC(=O)NCCNS(C)(=O)=O)C1CCCCC1 (stereo unspecified),Percent Effect,"30.3 µM, […]",12.79%
CCOCC(O)CN1CCN(C(=O)c2ccc(C)nc2)CC1 (stereo unspecified),Percent Effect,30 µM,29.83%
COc1ccc(Br)cc1CCC(=O)N1CCCC(O)C1 (stereo unspecified),Percent Effect,"30.3 µM, […]",6.225%
N#Cc1cccc(OCCN2CCCC(c3noc(C4CC4)n3)C2)c1 (stereo unspecified),Percent Effect,"30.3 µM, […]",32.43%
COCC1CN(S(=O)(=O)c2cccs2)Cc2ncnn2C1 (stereo unspecified),Percent Effect,"30.3 µM, […]",38.74%
Cc1ccccc1C(=O)Nc1cnn(CCN2CCOCC2)c1,Percent Effect,30 µM,17.38%
